Reference: PubChem BioAssay AID1053174 (Broad Institute, 2014)
Out of some 1,500 compounds screened, about 140 (9.3%) were called active. No rule for the calls is given here. Not all results are given here.

assay: false positives in methylated H4 peptide AlphaScreen detection – biochemical, cherry-picked samples, artefact control for NSD2 inhibitor project, dose response (AID 1053174); details: AlphaScreen artifact counterscreen, preloaded methylated H4 peptide; series mostly up to 10 µM; activity change, negative = signal loss: at the top concentration;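 as to activity change, negative = signal loss: 0% = median of neutral control wells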

Row | Structure (SMILES) | activity change, negative = signal loss | AC35
1 | O=C(CNC(=O)c1ccccc1)Oc1ccc([N+](=O)[O-])cc1 | -0.899% (inactive) | 
2 | Cc1c(CC(=O)N2CCN(C(=O)C3COc4ccccc4O3)CC2)c(=O)oc2c(O)c(O)ccc12 (stereo unspecified) | -19.2% (inactive) | 
3 | Cc1ccccc1-n1nc(C)c2c1N=C1C(Cl)=CC(Cl)=CN1C2c1ccc(C(=O)O)cc1 (stereo unspecified) | -5.91% (inactive) | 
4 | COc1cc(C(=O)Nn2c(O)c(C3=c4ccccc4=NC3=O)sc2=S)ccc1O | -2.75% (inactive) | 
5 | CS(=O)(=O)N(CC(=O)NCc1ccco1)c1ccc2c(c1)OCO2 | -6.79% (inactive) | 
6 | COc1ccc(S(=O)(=O)N2CCCC(C(=O)NCCCn3ccnc3)C2)cc1OC (stereo unspecified) | -0.456% (inactive) | 
7 | CCOc1ccccc1Nc1nnc(SCc2ccc(C(=O)OC)o2)s1 | 6.37% (inactive) | 
8 | C=CCc1cccc2cc(C(=O)Nc3ccc(NC(C)=O)cc3)c(=O)oc12 | -3.44% (inactive) | 
9 | Cc1ccc(C(=O)Cn2cc([N+](=O)[O-])nc2C)cc1 | 3.46% (inactive) | 
10 | CCN(CC)CCCNC(=O)c1cc(-c2cccc(Cl)c2)on1 | -3.33% (inactive) | 
11 | C=CCNCCCCOc1ccccc1 | -2.37% (inactive) | 
12 | CCC1=[N+]([O-])C(C)(/C(C)=N\O)N(O)C1(C)C (stereo unspecified) | -1.82% (inactive) | 
13 | COCC(C)n1c(SCC(=O)NC2CCCCC2C)nc2ccccc2c1=O (stereo unspecified) | -4.78% (inactive) | 
14 | NC1=CC(=O)C(=O)c2cccnc21 | -4.08% (inactive) | 
15 | O=C(CN1C(=O)c2ccc([N+](=O)[O-])cc2C1=O)Nc1nnc(C2CC2)s1 | 3.62% (inactive) | 
16 | CCN(CC)CCCC(C)n1c2nc(=O)[nH]c(=O)c-2nc2cc(Cl)ccc21 (stereo unspecified) | -0.97% (inactive) | 
17 | COC(=O)CCCCC1=CCC2C(=O)C=C(O)C2C1 (stereo unspecified) | -3.31% (inactive) | 
18 | COc1ccccc1N(C)S(=O)(=O)c1ccc(C(=O)NC2CCCCCC2)cc1 | -2.33% (inactive) | 
19 | O=C1C=CC(=O)N1c1ccc(N2CCCCC2)cc1 | 0.066% (inactive) | 
20 | CCOC(=O)c1c(C)[nH]c(C(=O)NCCN2CCOCC2)c1C | -4.69% (inactive) | 
21 | CCN(CC)S(=O)(=O)c1ccc(N2CCN(C)CC2)c(NC(=O)Nc2ccccc2F)c1 | -5.39% (inactive) | 
22 | Cc1[nH]n(-c2ccccc2)c(=O)c1N=Nc1ccccc1C(=O)N1CCCCC1 | -13.8% (inactive) | 

Row | Structure (SMILES) | activity change, negative = signal loss | AC35
23 | CC1CCN(CCC(=O)Nc2ccccc2)CC1 | -3.77% (inactive) | 
24 | CCN(CC)CCOc1ccc2c(c1)C(=NNC(=O)c1ccccn1)c1cc(OCCN(CC)CC)ccc1-2 | -19.1% (inactive) | 
25 | Cn1ncc2c(Nc3cccc4ccccc34)ncnc21 | -0.685% (inactive) | 
26 | N#Cc1ccc(CSc2ncccn2)cc1 | -5.04% (inactive) | 
27 | Cc1cc(=O)[nH]c(N/N=C/c2c(C)nn(-c3ccccc3Cl)c2Cl)n1 | -5.79% (inactive) | 
28 | O=c1ccc2c(-c3ccccc3S(=O)(=O)O)c3ccc(O)c(O)c3oc-2c1O |  | 0.557 µM (active)
29 | COC(=O)c1nc(NC(=O)c2ccccc2)n[nH]1 | -0.64% (inactive) | 
30 | C/C(=N/NC(=O)CCc1ccccc1)c1ccco1 | 1.24% (inactive) | 
31 | CC(=O)N(C1=C(Cl)C(=O)c2ccccc2C1=O)c1ccc(C(=O)O)cc1 | 1.35% (inactive) | 
32 | CCNC(=O)C1(C)CCCN(C(=O)c2ccc3ccccc3n2)C1 (stereo unspecified) | -5.17% (inactive) | 
33 | O=C1Nc2cc(C(=O)N3CCC(N4CCCCC4)CC3)ccc2S/C1=C\c1ccccc1 | -9.24% (inactive) | 
34 | CCOC(=O)c1c(C)[nH]c2c1-c1ccccc1C(=O)C2=O | -0.086% (inactive) | 
35 | Cc1ccnc(N2CCC(C(=O)NC3CCCCCC3)CC2)n1 | 1.89% (inactive) | 
36 | C=CCn1c(=NC(=O)c2ccc(S(=O)(=O)N3CCCC3)cc2)sc2cc(NC(C)=O)ccc21 | -1.39% [at 5 µM] (inactive) | 
37 | O=C(CSc1nnc(-c2ccccc2O)o1)NC1CCCCC1 | -3.17% (inactive) | 
38 | COc1ccc(NC(=O)Cn2nnc(C(=O)NCCc3ccc(OC)c(OC)c3)c2N)cc1 | -5.08% (inactive) | 
39 | COc1ccc(OC)c(-c2csc(-c3cccs3)n2)c1 | -2% (inactive) | 
40 | O=c1[nH]c(CN2CCOCC2)nc2cc(Cl)ccc12 | -0.282% (inactive) | 
41 | Cc1ccc(S(=O)(=O)/N=C2\C=C(NS(=O)(=O)c3ccc(C)cc3)C(=O)c3ccccc32)cc1 |  | 9.17 µM (active)
42 | Cc1ccc(-c2ccc(/C=N/NC(=O)CN3CCOCC3)o2)cc1[N+](=O)[O-] | -5.05% (inactive) | 
43 | CCOc1ccc(C(CC(=O)O)NC(=O)C23CC4CC(CC(C4)C2)C3)cc1OC (stereo unspecified) | 4.36% (inactive) | 
44 | COC(=O)[C@H](Cc1ccccc1)NC(=O)Nc1ccc(S(N)(=O)=O)cc1 | -3.74% (inactive) | 

Row | Structure (SMILES) | activity change, negative = signal loss | AC35
45 | Cc1[nH][nH]c(=O)c1C(c1ccc2c(c1)OCO2)c1c(C)[nH][nH]c1=O | -7.25% (inactive) | 
46 | Cc1cccc(OCCC(=O)Nc2ccccc2C(N)=O)c1 | -6.47% (inactive) | 
47 | CCOC(=O)c1nnn(-c2nonc2OC)c1-c1ccccc1 | -3.01% (inactive) | 
48 | Cc1[nH][nH]c(=O)c1C(c1ccc(-c2ccc(Cl)cc2)o1)c1c(C)[nH][nH]c1=O | -6.16% (inactive) | 
49 | O=C(NNC(=O)c1ccc(Cl)nc1)c1ccc(Br)cc1 | 1.02% (inactive) | 
50 | O=C(NCc1ccco1)c1nc(-c2ccccc2)n(-c2ccccc2)n1 | -0.34% (inactive) | 
51 | O=C(/C=C/c1ccc(Cl)cc1Cl)NCc1ccco1 | -1.78% (inactive) | 
52 | CC(C)(C)CC(=O)Nc1nnc(SCC(=O)NCc2cccs2)s1 | -0.29% (inactive) | 
53 | Oc1ccc(CNc2ccccc2O)cc1 | -4.59% (inactive) | 
54 | CN(C(=O)CN1C(=O)S/C(=C\c2ccccc2F)C1=O)C1CCS(=O)(=O)C1 (stereo unspecified) | -3.69% (inactive) | 
55 | CCOc1cc(/C=C/C(=O)OCC(=O)NCCN2C(=O)CSC2=O)ccc1OCC(C)C | -3.73% (inactive) | 
56 | CC(=O)c1cc(-c2ccccc2)n(CC(=O)NC2CCCCC2)c1C | -3.2% (inactive) | 
57 | Cc1ccc(/C=N/NC(=O)c2cc3ccccc3cc2O)o1 | 0.575% (inactive) | 
58 | O=C(Cn1cc(C(F)(F)F)ccc1=O)Nc1ccc2c(c1)OCCO2 | -1.84% (inactive) | 
59 | O=C1C(Cl)=C(Oc2ccccc2)C(=O)c2ccccc21 | -1.11% (inactive) | 
60 | Clc1ccc(C2=CSC3=Nc4cccc5cccc(c45)N23)cc1 | -4.57% (inactive) | 
61 | Cc1sc2ncnc(SCC(=O)Nc3ccc(CN4CCCC4)cc3)c2c1C | -3.43% (inactive) | 
62 | Cc1ccc(S(=O)(=O)N(C)C)cc1NC(=O)/C=C/c1cccs1 | -7.91% (inactive) | 
63 | CCN1CCCC1CNc1ncnc2c1[nH]c1ccc(F)cc12 (stereo unspecified) | -7.31% (inactive) | 
64 | COc1ccc(NC(=O)C2Cc3c(-c4ccc(Cl)cc4)ccnc3O2)cc1 (stereo unspecified) | 3.24% (inactive) | 
65 | O=[N+]([O-])c1ccccc1Nc1ccc(O)cc1 | -22.6% (inactive) | 
66 | C(=N/Nc1cc(N2CCOCC2)nc(N2CCOCC2)n1)/c1ccccc1 | -3.4% (inactive) | 
